# Experimental data published in the supplement of paper PMC8728848.
# The full list was thinned out, with the strongest signals kept by preference.
# B1: Cohesin-mDCIR (Macaca mulatta) (protein)
# chain: GLDDLDAVRIKVDTVNAKPGDTVRIPVRFSGIPSKGIANCDFVYSYDPNVLEIIEIEPGDIIVDPNPDKSFDTAVYPDRKIIVFLFAEDSGTGAYAITKDGVFATIVAKVKEGAPNGLSVIKFVEVGGFANNDLVEQKTQFFDGGVNVGDTTEPATPTTPVTTPTTTDDLDAASFQKYSQLLEKMTTKDLVHTTLECVKKNMTTEETAWSCCPKNWKPFSSNCYFISTESASWQKSEKDCARMEAHLLVINTREEQDFIFQNLQEESAYFVGLSDPEGQRHWQWVDRTPYNESSTFWHPHEPSDPDERCVVLNFRKTPKRWGWNDVHCIVHQRSVCEMMKIHLHHHHHH
# Assays:
# Assay in all cases: glycan array binding signal (z-score within array); higher = stronger binding
# Settings in all cases: glycan notation: IUPAC condensed, linker removed
# [1] = biological target: Fuc(a1-2)Gal(b1-3)GlcNAc6S
# Summary of the method: (§1)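 Glycan array data were curated from 3228 arrays in the Consortium for Functional Glycomics database and kept only where the protein sequence was available. Glycan names were converted to IUPAC-condensed notation, and columns mapping to the same glycan were averaged. The binding signal is a within-array Z-score, averaged across arrays of the same protein sequence at different concentrations or buffers and across linkers. Negative Z-scores can be read as non-binding.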
# [2] = biological target: Fuc(a1-2)Gal(b1-3)[Fuc(a1-4)]GlcNAc(b1-3)[Fuc(a1-3)[Gal(b1-4)]GlcNAc(b1-6)]Gal(b1-4)Glc
# Summary of the method: as §1
# [3] = biological target: Fuc(a1-2)Gal(b1-4)GlcNAc(b1-6)GalNAc
# Summary of the method: as §1
# [4] = biological target: Fuc(a1-2)Gal(b1-4)[Fuc(a1-3)]GlcNAc
# Summary of the method: as §1
# [5] = biological target: Fuc(a1-2)[Gal(a1-3)]Gal(b1-3)GlcNAc
# Summary of the method: as §1
# [6] = biological target: Fuc(a1-2)[Gal(a1-3)]Gal(b1-3)GlcNAc(b1-3)GalNAc
# Summary of the method: as §1
# [7] = biological target: Fuc(a1-2)[Gal(a1-3)]Gal(b1-4)GlcNAc
# Summary of the method: as §1
# [8] = biological target: Fuc(a1-2)[GalNAc(a1-3)]Gal(b1-4)GlcNAc(b1-2)Man
# Summary of the method: as §1
# [9] = biological target: Fuc(a1-2)[GalNAc(a1-3)]Gal(b1-4)GlcNAc(b1-3)GalNAc
# Summary of the method: as §1
# [10] = biological target: Fuc(a1-2)[GalNAc(a1-3)]Gal(b1-4)GlcNAc(b1-6)GalNAc
# Summary of the method: as §1
# [11] = biological target: Fuc(a1-2)[GalNAc(b1-3)]Gal
# Summary of the method: as §1
# [12] = biological target: Fuc(a1-3)[Gal(b1-4)]GlcNAc(b1-2)Man
# Summary of the method: as §1
# Gal(a1-3)Gal(b1-3)GlcNAc = biological target: Gal(a1-3)Gal(b1-3)GlcNAc
# Summary of the method: as §1
# [13] = biological target: Gal(a1-3)Gal(b1-3)GlcNAc(b1-2)Man(a1-3)[Gal(a1-3)Gal(b1-3)GlcNAc(b1-2)Man(a1-6)]Man(b1-4)GlcNAc(b1-4)GlcNAc
# Summary of the method: as §1
# [14] = biological target: Gal(a1-3)Gal(b1-4)GlcNAc(b1-6)GalNAc
# Summary of the method: as §1
# [15] = biological target: Gal(b1-3)GlcNAc(a1-6)Gal(b1-4)GlcNAc
# Summary of the method: as §1
# [16] = biological target: Gal(b1-3)GlcNAc(b1-3)Gal(b1-4)Glc
# Summary of the method: as §1
# [17] = biological target: Gal(b1-3)GlcNAc(b1-6)GalNAc
# Summary of the method: as §1
# [18] = biological target: Gal(b1-3)[Fuc(a1-4)]GlcNAc(b1-3)Gal(b1-3)[Fuc(a1-4)]GlcNAc
# Summary of the method: as §1
# [19] = biological target: Gal(b1-3)[Neu5Ac(a2-6)]GlcNAc(b1-4)Gal(b1-4)Glc
# Summary of the method: as §1
# [20] = biological target: Gal(b1-4)GalNAc(b1-3)[Fuc(a1-2)]Gal(b1-4)GlcNAc
# Summary of the method: as §1
# [21] = biological target: Gal(b1-4)GlcNAc(b1-2)[Gal(b1-4)GlcNAc(b1-6)]Man(a1-6)[GlcNAc(b1-4)][Gal(b1-4)GlcNAc(b1-2)[Gal(b1-4)GlcNAc(b1-4)]Man(a1-3)]Man(b1-4)GlcNAc(b1-4)[Fuc(a1-6)]GlcNAc
# Summary of the method: as §1
# [22] = biological target: Gal(b1-4)GlcNAc(b1-3)Gal(b1-4)GlcNAc(b1-2)Man(a1-3)[Gal(b1-4)GlcNAc(b1-3)Gal(b1-4)GlcNAc(b1-2)Man(a1-6)]Man(b1-4)GlcNAc(b1-4)GlcNAc
# Summary of the method: as §1
# Gal3S(b1-4)Glc = biological target: Gal3S(b1-4)Glc
# Summary of the method: as §1
# [23] = biological target: Gal3S(b1-4)[Fuc(a1-3)]GlcNAc6S
# Summary of the method: as §1
# Gal6S(b1-4)GlcNAc6S = biological target: Gal6S(b1-4)GlcNAc6S
# Summary of the method: as §1
# GalNAc(a1-3)Gal = biological target: GalNAc(a1-3)Gal
# Summary of the method: as §1
# GalNAc(b1-3)Gal = biological target: GalNAc(b1-3)Gal
# Summary of the method: as §1
# [24] = biological target: GalNAc(b1-3)Gal(a1-4)Gal(b1-4)GlcNAc
# Summary of the method: as §1
# [25] = biological target: GalNAc(b1-3)Gal(a1-4)Gal(b1-4)GlcNAc(b1-3)Gal(b1-4)Glc
# Summary of the method: as §1
# [26] = biological target: GalNAc(b1-3)Gal(a1-6)Gal(b1-4)Glc
# Summary of the method: as §1
# GalNAc3S(b1-4)GlcNAc = biological target: GalNAc3S(b1-4)GlcNAc
# Summary of the method: as §1
# [27] = biological target: GlcNAc(a1-4)Gal(b1-3)GlcNAc
# Summary of the method: as §1
# [28] = biological target: GlcNAc(a1-4)Gal(b1-4)GlcNAc(b1-3)Gal(b1-4)GlcNAc
# Summary of the method: as §1
# [29] = biological target: GlcNAc(b1-2)Man(a1-3)[GlcNAc(b1-2)Man(a1-6)]Man(b1-4)GlcNAc(b1-4)GlcNAc
# Summary of the method: as §1
# GlcNAc(b1-3)Gal = biological target: GlcNAc(b1-3)Gal
# Summary of the method: as §1
# GlcNAc(b1-6)GalNAc = biological target: GlcNAc(b1-6)GalNAc
# Summary of the method: as §1
# [30] = biological target: Man(a1-2)Man(a1-3)[Man(a1-2)Man(a1-6)]Man(a1-6)[Man(a1-2)Man(a1-2)Man(a1-3)]Man
# Summary of the method: as §1
# [31] = biological target: Man(a1-3)[Man(a1-6)]Man(a1-6)[Man(a1-3)]Man(b1-4)GlcNAc(b1-4)GlcNAc
# Summary of the method: as §1
# [32] = biological target: Neu5Ac(a2-3)Gal(b1-3)GalNAc(b1-3)Gal(a1-4)Gal(b1-4)Glc
# Summary of the method: as §1
# [33] = biological target: Neu5Ac(a2-3)Gal(b1-3)[Fuc(a1-4)]GlcNAc(b1-3)Gal(b1-3)[Fuc(a1-4)]GlcNAc
# Summary of the method: as §1
# Neu5Ac(a2-3)Gal(b1-4)Glc = biological target: Neu5Ac(a2-3)Gal(b1-4)Glc
# Summary of the method: as §1
# [34] = biological target: Neu5Ac(a2-3)Gal(b1-4)GlcNAc(b1-2)Man(a1-3)[Neu5Ac(a2-3)Gal(b1-4)GlcNAc(b1-2)Man(a1-6)]Man(b1-4)GlcNAc(b1-4)[Fuc(a1-6)]GlcNAc
# Summary of the method: as §1
# [35] = biological target: Neu5Ac(a2-3)Gal(b1-4)GlcNAc(b1-3)Gal
# Summary of the method: as §1
# [36] = biological target: Neu5Ac(a2-3)Gal(b1-4)GlcNAc(b1-3)Gal(b1-4)GlcNAc
# Summary of the method: as §1
# [37] = biological target: Neu5Ac(a2-3)Gal(b1-4)[Fuc(a1-3)]GlcNAc(b1-6)[Neu5Ac(a2-3)Gal(b1-3)]GalNAc
# Summary of the method: as §1
# [38] = biological target: Neu5Ac(a2-6)Gal(b1-4)GlcNAc(b1-2)[Neu5Ac(a2-6)Gal(b1-4)GlcNAc(b1-4)]Man(a1-3)[GlcNAc(b1-4)][Neu5Ac(a2-6)Gal(b1-4)GlcNAc(b1-4)Man(a1-6)]Man(b1-4)GlcNAc(b1-4)GlcNAc
# Summary of the method: as §1
# [39] = biological target: Neu5Ac(a2-8)Neu5Ac(a2-8)Neu5Ac(a2-3)[GalNAc(b1-4)]Gal(b1-4)Glc
# Summary of the method: as §1
# Neu5Ac(b2-6)GalNAc = biological target: Neu5Ac(b2-6)GalNAc
# Summary of the method: as §1
binder,measurement,setting,value
B1,glycan array binding signal (z-score),[1],-0.407
same,glycan array binding signal (z-score),[2],-0.151
same,glycan array binding signal (z-score),[3],0.7
same,glycan array binding signal (z-score),[4],0.229
same,glycan array binding signal (z-score),[5],3.96
same,glycan array binding signal (z-score),[6],-0.241
same,glycan array binding signal (z-score),[7],-0.349
same,glycan array binding signal (z-score),[8],-0.101
same,glycan array binding signal (z-score),[9],-0.338
same,glycan array binding signal (z-score),[10],5.37
same,glycan array binding signal (z-score),[11],3.27
same,glycan array binding signal (z-score),[12],-0.274
same,glycan array binding signal (z-score),Gal(a1-3)Gal(b1-3)GlcNAc,8.73
same,glycan array binding signal (z-score),[13],-0.246
same,glycan array binding signal (z-score),[14],6.42
same,glycan array binding signal (z-score),[15],-0.186
same,glycan array binding signal (z-score),[16],-0.363
same,glycan array binding signal (z-score),[17],3.16
same,glycan array binding signal (z-score),[18],4.89
same,glycan array binding signal (z-score),[19],-0.388
same,glycan array binding signal (z-score),[20],-0.103
same,glycan array binding signal (z-score),[21],-0.425
same,glycan array binding signal (z-score),[22],4.39
same,glycan array binding signal (z-score),Gal3S(b1-4)Glc,5.11
same,glycan array binding signal (z-score),[23],1.55
same,glycan array binding signal (z-score),Gal6S(b1-4)GlcNAc6S,0.096
same,glycan array binding signal (z-score),GalNAc(a1-3)Gal,0.417
same,glycan array binding signal (z-score),GalNAc(b1-3)Gal,2.45
same,glycan array binding signal (z-score),[24],1.26
same,glycan array binding signal (z-score),[25],0.862
same,glycan array binding signal (z-score),[26],2.77
same,glycan array binding signal (z-score),GalNAc3S(b1-4)GlcNAc,-0.436
same,glycan array binding signal (z-score),[27],-0.401
same,glycan array binding signal (z-score),[28],-0.366
same,glycan array binding signal (z-score),[29],-0.313
same,glycan array binding signal (z-score),GlcNAc(b1-3)Gal,-0.352
same,glycan array binding signal (z-score),GlcNAc(b1-6)GalNAc,1.02
same,glycan array binding signal (z-score),[30],-0.438
same,glycan array binding signal (z-score),[31],-0.439
same,glycan array binding signal (z-score),[32],-0.388
same,glycan array binding signal (z-score),[33],-0.418
same,glycan array binding signal (z-score),Neu5Ac(a2-3)Gal(b1-4)Glc,-0.444
same,glycan array binding signal (z-score),[34],-0.364
same,glycan array binding signal (z-score),[35],-0.377
same,glycan array binding signal (z-score),[36],-0.175
same,glycan array binding signal (z-score),[37],-0.363
same,glycan array binding signal (z-score),[38],-0.257
same,glycan array binding signal (z-score),[39],0.263
same,glycan array binding signal (z-score),Neu5Ac(b2-6)GalNAc,-0.406
